Screening data as filed in PubChem.
NPR2 activator – human GC-B receptor activators, primary screen, HEK293 GC-B cells, cGMP TR-FRET, EC30 CNP; Atrial natriuretic peptide receptor 2 (Homo sapiens), P20594; 0.11% of 370,000 active; activation, % at 10 µM; 0% at EC30 CNP, 100% saturating CNP; AID 1920062, 2024;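 active = activation at 10 µM reaching about 35% in either raw or pattern-adjusted values, limit read from the data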
proKLK7 act – proKLK7 zymogen activators, primary screen, biochemical, fluorescence intensity; Kallikrein-7 (Homo sapiens), P49862; purified proKLK7, EDANS-DABCYL substrate fluorescence; 100% is mature enzyme control, 0% vehicle; activation, % at 7 µM; 0.9% of 370,000 active;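 active = activation above the mean of all tested compounds plus 3 SD, computed per campaign excluding outliers beyond control limits, cut at about 13% in these data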
HIF act – HIF pathway transcriptional activators, primary screen, cell-based, U2OS HRE-luciferase, luminescence; 0.32% of 300,000 active; activation, % at 7.5 µM (by protocol); U2OS HRE-luciferase reporter; normalized: DMSO 0%, desferrioxamine 100%;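 active = mean activation of at least 10% of the iron chelator positive control signal, with at least half of replicates also reaching 10%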
GC-A act – GC-A stimulated cGMP production enhancers – HEK293 GC-A cells, cGMP TR-FRET, EC30 ANP, primary screen; 0% at EC30 ANP, 100% saturating ANP; activation, % at 10 µM; Atrial natriuretic peptide receptor 1 (Homo sapiens), P16066; 0.14% of 370,000 active; AID 1671463, 2021; in the data active = activation above about 40%
Target sequence (P16066 whole entry, looked up): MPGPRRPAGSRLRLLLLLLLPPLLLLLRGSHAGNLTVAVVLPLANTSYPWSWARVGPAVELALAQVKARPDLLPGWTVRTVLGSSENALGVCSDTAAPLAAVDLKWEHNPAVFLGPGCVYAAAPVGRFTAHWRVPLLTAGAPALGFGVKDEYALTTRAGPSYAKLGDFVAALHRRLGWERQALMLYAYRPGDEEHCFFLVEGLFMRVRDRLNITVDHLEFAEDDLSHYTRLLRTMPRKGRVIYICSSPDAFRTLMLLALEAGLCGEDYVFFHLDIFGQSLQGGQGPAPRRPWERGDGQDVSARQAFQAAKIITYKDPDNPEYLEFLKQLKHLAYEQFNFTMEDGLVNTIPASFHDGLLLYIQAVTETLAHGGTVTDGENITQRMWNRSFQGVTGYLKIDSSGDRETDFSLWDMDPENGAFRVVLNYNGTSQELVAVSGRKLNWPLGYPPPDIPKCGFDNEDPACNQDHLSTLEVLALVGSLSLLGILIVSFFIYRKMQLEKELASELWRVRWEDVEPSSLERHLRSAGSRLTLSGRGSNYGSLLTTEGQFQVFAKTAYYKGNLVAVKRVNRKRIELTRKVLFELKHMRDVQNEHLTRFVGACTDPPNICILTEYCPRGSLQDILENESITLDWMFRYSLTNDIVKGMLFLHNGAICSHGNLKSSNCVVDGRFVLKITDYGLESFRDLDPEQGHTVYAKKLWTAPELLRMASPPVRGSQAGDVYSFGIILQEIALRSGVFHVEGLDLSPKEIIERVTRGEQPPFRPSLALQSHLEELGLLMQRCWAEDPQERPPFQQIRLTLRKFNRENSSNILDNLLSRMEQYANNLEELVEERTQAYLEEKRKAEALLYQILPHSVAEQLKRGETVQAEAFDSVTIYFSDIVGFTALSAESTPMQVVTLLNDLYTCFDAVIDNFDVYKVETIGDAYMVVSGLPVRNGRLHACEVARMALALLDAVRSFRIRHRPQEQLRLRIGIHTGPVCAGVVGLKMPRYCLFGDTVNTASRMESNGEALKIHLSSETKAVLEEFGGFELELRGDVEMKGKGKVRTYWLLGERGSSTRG
KLK7 act conf – proKLK7 zymogen activators, confirmation, biochemical, fluorescence intensity, triplicate; shares compounds with proKLK7 act; purified proKLK7, EDANS-DABCYL substrate fluorescence; scaled: vehicle 0, mature enzyme 100; activation, % at 7 µM; 68% of 3,200 active; AID 686949, 2013;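 active = activation, as change over the incubation, above the mean of all tested compounds plus 3 SD, cut at about 13% in these data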
EDANS-DABCYL int – EDANS-DABCYL substrate optical interference, artefact control for kallikrein-7 zymogen activator project, biochemical, fluorescence intensity, high throughput | shares compounds with proKLK7 act | no enzyme, 4 h; solvent 0%, active enzyme control 100% | activation, % at 7 µM | 80% of 3,200 active | AID 686952, 2013;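 active = activation above the all-compound mean plus 3 SD, ignoring values outside control-based bounds, cut at about 4.8% in these data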;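 note: value is the 4 h activation minus the activation read at time zero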
EDANS interf – EDANS fluorescence interference in dose response, no enzyme | shares compounds with proKLK7 act | EDANS-DABCYL peptide fluorescence interference | EC50, µM | 20% of 250 active;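 active = compounds that raise the fluorescence signal in this interference counterscreen, with EC50 at or below 10 µM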;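 note: intact quenched peptide substrate alone read at 355 nm excitation and 520 nm emission; signal is fluorescence gain from T0 to T4 after four hours at room temperature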
* = called active by the depositor; i = inactive; · = not tested or not shown. The list is not random: actives were taken first. Their share in the collection is about 1.3%.

SMILES | NPR2 activator | proKLK7 act | HIF act | GC-A act | KLK7 act conf | EDANS-DABCYL int | others
COc1c(C)cc(C(=O)C2CCCN(C3CCOCC3)C2)cc1C (centres undefined) | 6 | 0 | 1 | 0 | · | ·
COP(=O)(C(=O)Nc1ccccc1)C(CC(C)C)NC(=O)OCc1ccccc1 (centres undefined) | 2 | 0 | · | -6 | · | ·
S=P(c1ccccc1)(c1ccccc1)c1cnc2ccccn12 | -7 | · | · | -3 | · | ·
CC1=NCCc2c1[nH]c1cc(O)ccc21 | 1 | 80* | · | 33 | 68* | 71*
Nc1c(C(=O)NCc2ccco2)c2nc3ccccc3nc2n1CCN1CCOCC1 | -8 | 34* | 1 | -1 | -12 | -17
O=C1NC(=O)N(Cc2ccccc2)C(=O)/C1=C/c1cnn(-c2ccccc2)c1 | · | · | 0 | · | · | ·
COc1ccc2c3c([nH]c2c1)C(C)=NCC3 | -1 | 54* | 0 | 7 | 58* | 72*
COCCOC(=O)c1c(N)n(Cc2ccccc2)c2nc3ccccc3nc12 | 32 | 32* | 0 | 40 | -52 | -152
CC(C)=CCSc1nnc([C@@H](N)Cc2c[nH]c3ccccc23)o1 | -1 | 1 | 18* | 3 | · | ·
N#CCC[C@H]1CC[C@]2(CCCN(Cc3ccccn3)C2)O1 | 0 | -1 | · | 2 | · | ·
CN1C[C@H](CO)C=C2c3cccc4[nH]cc(c34)C[C@H]21 | -12 | 39* | -1 | -3 | 30* | 25* | EDANS interf=>70
COc1cccc(C(=O)C2CCCN(Cc3ccc(F)cc3)C2)c1 (centres undefined) | -4 | 0 | -1 | -1 | · | ·
Brc1csc(N2CCNCC2)n1 | 2 | · | · | 2 | · | ·
c1cncc(-c2ccc3n2Cc2cnnn2-c2ccccc2-3)c1 | 1 | 0 | · | -1 | · | ·
Cc1c(C(=O)C(=O)N2CCOCC2)c2ccccc2n1Cc1ccccc1 | 3 | 0 | 0 | 4 | · | ·
CN1c2ccc(Br)cc2[C@H]2NCC[C@H]2[C@H]1CO | -3 | 1 | · | -4 | · | ·
CCOC(=O)c1c(N)n(Cc2ccco2)c2nc3ccccc3nc12 | 1 | 47* | · | 18 | 60* | 78*
O=C(CNC(=O)OCc1ccccc1)NC(Cc1ccccc1)P(=O)(Oc1ccccc1)Oc1ccccc1 (centres undefined) | -14 | -1 | · | -9 | · | ·
COc1cc(C)cc2oc(=O)c(CC(=O)N3C[C@H]4C[C@@H](C3)c3cccc(=O)n3C4)c(C)c12 | -1 | 22* | 0 | 2 | 15* | 17*
O=C(NC(Cc1ccccc1)P(=O)(O)Oc1ccccc1)OCc1ccccc1 (centres undefined) | 1 | 0 | · | 1 | · | ·
CC(=O)N1CCC2(CC1)CC(=O)c1cc(OCC(=O)N3CCC4(CC3)OCCO4)ccc1O2 | 5 | 36* | -1 | 6 | 70* | 65*
O=c1ccc2cc(O[C@@H]3O[C@H](CO)[C@@H](O)[C@H](O)[C@H]3O)c(O)cc2o1 | -3 | 53* | · | 10 | 67* | 71*
O=[N+]([O-])c1cc(S(=O)(=O)c2ccc(O)c([N+](=O)[O-])c2)ccc1O | 7 | 0 | 36* | -1 | · | ·
COc1ccc(OC)c(NC2=NCCS2)c1 | 3 | 0 | -1 | 0 | · | ·
CCOCCCn1c(N)c(C(=O)Nc2sc3c(c2C(=O)OC)CCCC3)c2nc3ccccc3nc21 | -4 | 28* | · | 4 | 1 | 1
SMILES | NPR2 activator | proKLK7 act | HIF act | GC-A act | KLK7 act conf | EDANS-DABCYL int | others
O=c1c2ccccc2nc(/C=C/c2ccc(O)cc2)n1-c1ccc(O)cc1 | 6 | 26* | 0 | 1 | 14* | 2 | EDANS interf=>23
CC[C@H](C(N)=O)N1CCCC1=O | 4 | -1 | · | 2 | · | ·
O=c1c2ccccc2nc(/C=C/c2ccc(O)cc2)n1-c1cccc(O)c1 | 22 | 214* | 0 | -1 | 207* | 78*
CC(C)OC(=O)c1c(N)n(CC2CCCO2)c2nc3ccccc3nc12 (centres undefined) | 7 | 48* | 0 | 5 | 73* | 72*
CN(C)c1ccc(/C=C2/C(=N\O)C3CCN2CC3)cc1 | 3 | 56* | 0 | 2 | 130* | 153*
CC(=O)N1c2ccccc2C(c2ccccc2)=NCC1C(=O)NCc1ccccc1 (centres undefined) | -4 | 0 | · | -2 | · | ·
CN1C(=O)[C@@]23C[C@]4(c5c[nH]c6ccccc56)c5ccccc5N(S(=O)(=O)c5ccccc5)[C@@H]4N2C(=O)[C@@H]1SS3 | 13 | · | · | -17 | · | ·
COC(=O)c1c(C)n(Cc2ccccc2)c2ccc(O)cc12 | 5 | 0 | 0 | 80* | · | ·
N#CC1c2ccccc2-n2nncc2CN1C(=O)c1cccnc1 (centres undefined) | 8 | 0 | · | 2 | · | ·
O=c1[nH]c(=S)n(Cc2ccc(F)cc2)c(O)c1C=NCC1CCCO1 (centres undefined) | 4 | 0 | 0 | 4 | · | ·
CCn1c(=O)cc(OCC(=O)N2CCC3(CC2)OCCO3)c2ccccc21 | -1 | 0 | 1 | -2 | · | ·
COc1ccc2c(c1)[nH]c1c(C)nccc12 | -7 | 47* | · | 15 | 20* | 11* | EDANS interf=i
Cc1cccc(OCCn2cccc2/C=C2/C(=O)NC(=O)N(Cc3ccco3)C2=O)c1 | -12 | 0 | 592* | -9 | · | ·
CCOC(=O)c1c(C)n(Cc2ccccc2)c2ccc(O)cc12 | 5 | 0 | 0 | 86* | · | ·
CC1CN(CC(=O)c2ccccc2Cl)CC(C)O1 (centres undefined) | 9 | 16* | -19 | 2 | 0 | 0
CCCCn1c(N)c(C(=O)OCCOC)c2nc3ccccc3nc21 | 2 | 0 | 0 | 0 | · | ·
